From PubChem BioAssay
Most compounds without a hit are left out; they make up all but 1.3% or so of the library.
ADAM10 inh: human ADAM10 inhibitors, primary screen, biochemical, QFRET, HTS; AID 720582, 2013; 370,000 tested, 0.62% active; recombinant ADAM10, EDANS/DABCYL FRET peptide cleavage, 3 h; Disintegrin and metalloproteinase domain-containing protein 10 (Homo sapiens), O14672; inhibition, % at 7 µM;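 active = inhibition above a per-campaign cutoff equal to the mean of compounds falling between control-based bounds plus 3 SD, cut at about 20% in these data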;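 note: 0% = DMSO wells while the 100% control is not disclosed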
GC-A act: GC-A stimulated cGMP production enhancers – HEK293 GC-A cells, cGMP TR-FRET, EC30 ANP, primary screen | Atrial natriuretic peptide receptor 1 (Homo sapiens), P16066 | 0% at EC30 ANP, 100% saturating ANP | activation, % at 10 µM | 370,000 tested, 0.14% active | AID 1671463, 2021; in the data active = activation above about 40%
GC-B act: human GC-B receptor activators, primary screen, HEK293 GC-B cells, cGMP TR-FRET, EC30 CNP. AID 1920062, 2024. 0% at EC30 CNP, 100% saturating CNP. Atrial natriuretic peptide receptor 2 (Homo sapiens), P20594. activation, % at 10 µM. 370,000 tested, 0.11% active;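 active = activation at 10 µM reaching about 35% in either raw or pattern-adjusted values, limit read from the data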
ADAM17 inh: ADAM17 inhibitors, primary screen, biochemical, QFRET; recombinant ADAM17, EDANS/DABCYL FRET peptide cleavage; 370,000 tested, 0.83% active; inhibition, % at 6.95 µM; AID 720648, 2013;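 active = inhibition above the mean of compounds lying between control limits plus 3 SD, set per campaign, cut at about 8.5% in these data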;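 note: 0% = DMSO-only wells as the low control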
Target sequence (P78536 215-824 limits assumed): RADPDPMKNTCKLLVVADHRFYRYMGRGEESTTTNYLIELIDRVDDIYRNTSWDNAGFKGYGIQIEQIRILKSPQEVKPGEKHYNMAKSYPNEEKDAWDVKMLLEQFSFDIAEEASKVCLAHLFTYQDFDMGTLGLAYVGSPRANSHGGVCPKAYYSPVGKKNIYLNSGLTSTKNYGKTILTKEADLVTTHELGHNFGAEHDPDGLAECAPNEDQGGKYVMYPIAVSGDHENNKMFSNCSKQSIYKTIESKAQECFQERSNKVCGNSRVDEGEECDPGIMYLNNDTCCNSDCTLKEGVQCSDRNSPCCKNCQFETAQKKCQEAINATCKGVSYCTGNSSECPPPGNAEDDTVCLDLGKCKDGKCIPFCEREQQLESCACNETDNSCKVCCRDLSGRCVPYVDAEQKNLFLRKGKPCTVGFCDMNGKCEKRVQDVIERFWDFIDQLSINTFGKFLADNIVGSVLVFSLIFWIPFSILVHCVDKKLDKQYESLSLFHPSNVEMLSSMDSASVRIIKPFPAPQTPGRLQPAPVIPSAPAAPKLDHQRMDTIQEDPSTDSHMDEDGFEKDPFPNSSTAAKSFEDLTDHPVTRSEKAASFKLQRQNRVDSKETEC
An asterisk follows results filed as active.

SMILES	ADAM10 inh	GC-A act	GC-B act	ADAM17 inh
Clc1ccc(-c2nc3cnccn3c2Nc2ccc3c(c2)OCO3)cc1	-7.0	40.9*	39.5*	-2.7
O=C(Nc1ccccc1Br)C(=O)N1CCCC1	-6.4	-2.9	2.1	-4.0
CN(C)CCN(C)c1cc2c(c3c1ccn3C)C1CCC2O1 (centres undefined)	-111.2	-6.3	-3.0	-30.6
CCOc1cc(C(=O)NN2CCOCC2)cc(OCC)c1OCC	-1.6	-3.5	-0.7	-2.9
Cc1cn(CC(=O)NCCNc2ccc([N+](=O)[O-])cn2)c(=O)[nH]c1=O	-6.6	3.0	0.5	0.6
COc1ccc(Cn2c(C)nc3c(c2=O)c2nc4ccccc4nc2n3Cc2ccco2)cc1	-79.0	27.9	27.6	-25.5
Cc1ccc(Cc2c(-c3cccc(Br)c3)nc3c(Cl)cc(C(F)(F)F)cn23)cc1	8.7	2.1	-0.7	2.4
CC1=C(C(=O)N2CCOCC2)C(c2ccc(C)cc2)NC(=S)N1 (centres undefined)	-4.8	59.5*	65.3*	-3.3
C=CCNc1ccc2c(c1)OC[C@H](CC(C)C)NS2(=O)=O	-9.7	1.2	1.1	-3.5
O=C(CN1C(=O)CCC1=O)Nc1nc(-c2ccc(Cl)s2)cs1	-8.2	54.0*	0.8	-1.7
N/C(=N\OC(=O)c1ccc(Cl)cc1Cl)c1ccncc1	-8.4	43.0*	-6.5	-5.9
CC1=C(C(=O)N2CCOCC2)C(c2ccc(Cl)cc2)NC(=S)N1 (centres undefined)	-7.6	54.0*	60.6*	-1.5
CCC(c1nnnn1C1CCCCC1)N1CCN(C2CCCC2)CC1 (centres undefined)	-7.4	-3.0	-2.7	-2.0
O=[N+]([O-])c1c(Nc2ccccn2)cc(Cl)c2nonc12	-12.4	49.6*	43.2*	-3.4
Cc1cc(C)cc(N(CC(=O)NC2CCC(C)CC2)S(=O)(=O)c2ccc(C(C)(C)C)cc2)c1 (centres undefined)	-7.4	1.6	7.2	-1.2
Cn1nc(C(F)(F)F)c(C(=O)Nc2ccc(F)cc2F)c1Sc1cccc(Cl)c1	14.9	-3.9	-3.5	-1.8
C[C@H]1[C@H](NC(=O)c2ccc(Cl)c(Cl)c2)CC[C@@]23CCCN2C(=O)CCC[C@@H]13	-1.6	-2.4	-2.9	-5.5
NC(=O)c1ccc(-n2nnnc2SCC(=O)Nc2ccc(F)cc2)cc1	0.5	-1.2	-7.8	-0.6
CC1(C)Cc2c(c(N3CCOCC3)nc3sc4c(NCCN5CCOCC5)nnnc4c23)CS1	-10.4	44.4*	42.2*	-4.2
O=C(CCN1CCN(c2ccccc2)CC1)c1ccc(Br)cc1	9.7	40.1*	-0.1	0.0
Cc1ccc(-c2nc3ncccn3c2Nc2ccc3c(c2)OCCO3)cc1	0.1	41.4*	44.1*	-3.0
CCOC(=O)C1=C(COC(=O)Cc2c(F)cccc2Cl)NC(=O)NC1C (centres undefined)	-7.9	28.6	36.0*	-4.2
O=C(c1ccc(COc2ccc(F)cc2)o1)n1cc(Br)cn1	-5.1	31.4	-2.1	-1.2
COc1ccc(Oc2c(-c3ccc(O)cc3O)n[nH]c2C)cc1	2.5	43.6*	0.7	3.6
CCN1CCN(c2ccc(Cl)cc2NC(=O)c2ccc(-n3nc(C)cc3C)cc2)CC1	-14.2	-5.9	-5.8	-1.3
